# Measured values as given in the supplement of paper PMC11732987, “Enantioselective OTUD7B fragment discovery through chemoproteomics screening and high-throughput optimisation” (Communications Chemistry, 2025).
# Unmarked numbers belong to inactive results.
# Columns and labels:
# Test in all cases: log2 ratio of Biotin-Ahx-Ub-VS probe labelling (fragment/DMSO); higher = less target engagement (more negative = stronger competition), active = hit call of the paper (q ≤ 0.05, log2 ratio ≤ -1)
# Details in all cases: compound concentration: 200 uM; treatment time: 3 h
# [1] = target: T1, ALG13 (UniProt Q9NP73)
# T1 sequence (whole entry): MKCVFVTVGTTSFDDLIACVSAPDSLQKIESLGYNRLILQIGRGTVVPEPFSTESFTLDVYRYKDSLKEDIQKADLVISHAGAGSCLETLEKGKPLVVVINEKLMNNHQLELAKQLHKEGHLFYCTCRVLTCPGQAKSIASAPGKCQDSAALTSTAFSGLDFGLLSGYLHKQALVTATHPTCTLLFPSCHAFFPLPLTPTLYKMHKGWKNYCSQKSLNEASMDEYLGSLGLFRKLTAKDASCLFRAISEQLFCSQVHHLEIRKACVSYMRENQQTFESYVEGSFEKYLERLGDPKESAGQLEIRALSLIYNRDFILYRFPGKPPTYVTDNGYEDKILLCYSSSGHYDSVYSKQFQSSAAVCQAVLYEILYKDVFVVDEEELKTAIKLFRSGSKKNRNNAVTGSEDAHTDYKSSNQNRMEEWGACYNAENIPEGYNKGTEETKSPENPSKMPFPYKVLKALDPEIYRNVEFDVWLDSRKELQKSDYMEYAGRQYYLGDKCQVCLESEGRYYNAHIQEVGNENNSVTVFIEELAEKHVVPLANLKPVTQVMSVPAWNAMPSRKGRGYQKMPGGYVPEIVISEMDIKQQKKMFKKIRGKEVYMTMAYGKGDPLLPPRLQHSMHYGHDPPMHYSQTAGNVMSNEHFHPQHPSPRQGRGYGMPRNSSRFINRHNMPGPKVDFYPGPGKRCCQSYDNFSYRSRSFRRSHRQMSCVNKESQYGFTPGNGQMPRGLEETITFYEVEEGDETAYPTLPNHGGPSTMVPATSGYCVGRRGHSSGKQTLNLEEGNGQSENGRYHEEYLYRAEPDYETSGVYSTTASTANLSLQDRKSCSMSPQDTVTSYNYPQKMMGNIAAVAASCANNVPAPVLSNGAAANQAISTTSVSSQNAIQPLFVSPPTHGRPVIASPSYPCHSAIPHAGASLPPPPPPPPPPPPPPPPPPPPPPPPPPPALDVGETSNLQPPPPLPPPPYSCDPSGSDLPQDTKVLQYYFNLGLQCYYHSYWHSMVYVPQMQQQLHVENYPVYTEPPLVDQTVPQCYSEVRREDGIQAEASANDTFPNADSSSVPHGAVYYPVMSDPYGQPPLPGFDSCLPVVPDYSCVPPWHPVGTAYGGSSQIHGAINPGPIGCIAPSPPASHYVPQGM
# Summary of the method: (§1)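 Global-median-normalised Spectronaut label-free quantities were compared by unpaired t-test, and values are average log2 ratios of fragment over vehicle. Only proteins with ≥2 unique peptides were used. HEK293T lysate (495 µg per sample) was treated in triplicate with fragment at 200 µM or vehicle for 3 h and then with Biotin-Ahx-Ub-VS at 0.5 µM final for 1 h. Labelled DUBs were then NeutrAvidin-enriched, digested with LysC and trypsin, and run by diaPASEF LC-MS/MS.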
# [2] = target: ATXN3 (UniProt P54252)
# Sequence of ATXN3 (P54252 whole entry): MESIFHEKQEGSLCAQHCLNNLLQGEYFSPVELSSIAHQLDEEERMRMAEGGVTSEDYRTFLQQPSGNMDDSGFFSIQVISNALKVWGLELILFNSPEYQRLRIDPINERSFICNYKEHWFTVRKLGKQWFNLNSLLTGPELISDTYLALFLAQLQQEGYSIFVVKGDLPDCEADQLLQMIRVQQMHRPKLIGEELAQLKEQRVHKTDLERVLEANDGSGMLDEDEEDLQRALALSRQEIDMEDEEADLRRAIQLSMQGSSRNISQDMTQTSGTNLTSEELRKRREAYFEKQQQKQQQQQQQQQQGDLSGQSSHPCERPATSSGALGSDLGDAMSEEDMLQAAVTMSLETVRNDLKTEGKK
# Summary of the method: as §1
# [3] = target: T2, BAP1 (UniProt Q92560)
# T2 sequence (whole entry): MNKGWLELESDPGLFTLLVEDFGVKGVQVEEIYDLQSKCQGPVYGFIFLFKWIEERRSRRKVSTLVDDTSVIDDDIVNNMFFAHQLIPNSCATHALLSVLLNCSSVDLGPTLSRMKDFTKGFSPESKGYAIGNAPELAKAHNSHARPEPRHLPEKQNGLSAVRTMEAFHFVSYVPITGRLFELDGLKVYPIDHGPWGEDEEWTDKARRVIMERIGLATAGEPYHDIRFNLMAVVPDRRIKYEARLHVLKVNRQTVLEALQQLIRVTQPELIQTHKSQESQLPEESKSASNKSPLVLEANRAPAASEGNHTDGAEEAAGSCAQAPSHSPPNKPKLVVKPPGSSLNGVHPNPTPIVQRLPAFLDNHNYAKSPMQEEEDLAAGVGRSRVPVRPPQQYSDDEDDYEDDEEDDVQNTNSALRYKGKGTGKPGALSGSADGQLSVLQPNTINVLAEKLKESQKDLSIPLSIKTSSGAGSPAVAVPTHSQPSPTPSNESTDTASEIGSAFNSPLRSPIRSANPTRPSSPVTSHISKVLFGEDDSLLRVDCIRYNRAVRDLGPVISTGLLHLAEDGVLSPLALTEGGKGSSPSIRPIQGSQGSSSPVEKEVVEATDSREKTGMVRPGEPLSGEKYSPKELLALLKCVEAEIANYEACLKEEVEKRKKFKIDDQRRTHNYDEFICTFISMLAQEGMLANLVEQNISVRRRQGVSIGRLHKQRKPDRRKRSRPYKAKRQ
# Summary of the method: as §1
# [4] = target: EIF3F (UniProt O00303)
# Sequence of EIF3F (O00303 whole entry): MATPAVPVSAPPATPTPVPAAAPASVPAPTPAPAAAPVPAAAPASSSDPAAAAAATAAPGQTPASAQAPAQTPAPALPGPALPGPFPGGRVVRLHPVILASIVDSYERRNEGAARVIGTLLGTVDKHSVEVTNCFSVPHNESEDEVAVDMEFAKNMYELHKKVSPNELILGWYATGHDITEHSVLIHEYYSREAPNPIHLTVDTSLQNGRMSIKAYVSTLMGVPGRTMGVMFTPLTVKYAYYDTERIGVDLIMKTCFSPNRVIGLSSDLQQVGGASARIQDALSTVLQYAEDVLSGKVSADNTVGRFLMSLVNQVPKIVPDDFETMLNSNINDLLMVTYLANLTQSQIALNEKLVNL
# Summary of the method: as §1
# [5] = target: EIF3H (UniProt O15372)
# Sequence of EIF3H (O15372 whole entry): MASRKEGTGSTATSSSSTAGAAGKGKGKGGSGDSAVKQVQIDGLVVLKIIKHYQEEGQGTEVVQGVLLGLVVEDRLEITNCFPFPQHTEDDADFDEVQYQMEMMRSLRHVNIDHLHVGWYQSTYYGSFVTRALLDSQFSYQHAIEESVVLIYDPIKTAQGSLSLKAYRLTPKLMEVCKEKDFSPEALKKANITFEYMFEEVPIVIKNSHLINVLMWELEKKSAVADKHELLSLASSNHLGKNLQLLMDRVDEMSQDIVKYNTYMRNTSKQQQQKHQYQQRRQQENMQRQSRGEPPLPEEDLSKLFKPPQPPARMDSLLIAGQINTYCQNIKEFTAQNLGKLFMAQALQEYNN
# Summary of the method: as §1
# [6] = target: T3, FAM105A (UniProt Q9NUU6)
# T3 sequence (whole entry): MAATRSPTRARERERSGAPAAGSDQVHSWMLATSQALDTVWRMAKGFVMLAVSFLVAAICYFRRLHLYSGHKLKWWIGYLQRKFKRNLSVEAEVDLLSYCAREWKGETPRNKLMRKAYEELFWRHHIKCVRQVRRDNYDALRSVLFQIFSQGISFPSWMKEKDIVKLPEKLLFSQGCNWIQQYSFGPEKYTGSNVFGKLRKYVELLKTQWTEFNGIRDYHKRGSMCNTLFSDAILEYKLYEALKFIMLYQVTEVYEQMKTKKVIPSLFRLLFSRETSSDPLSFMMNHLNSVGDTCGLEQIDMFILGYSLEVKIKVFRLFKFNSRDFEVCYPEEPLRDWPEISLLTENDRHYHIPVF
# Summary of the method: as §1
# [7] = target: OTUB1 (UniProt Q96FW1)
# Sequence of OTUB1 (Q96FW1 whole entry): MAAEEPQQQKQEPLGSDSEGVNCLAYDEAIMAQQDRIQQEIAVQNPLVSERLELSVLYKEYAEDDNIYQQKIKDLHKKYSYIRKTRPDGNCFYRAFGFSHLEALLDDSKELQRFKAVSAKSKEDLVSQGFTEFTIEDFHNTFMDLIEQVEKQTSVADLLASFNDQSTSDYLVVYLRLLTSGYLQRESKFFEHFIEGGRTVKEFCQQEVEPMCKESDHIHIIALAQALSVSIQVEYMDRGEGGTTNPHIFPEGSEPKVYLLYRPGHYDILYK
# Summary of the method: as §1
# [8] = target: T4, OTUD4 (UniProt Q01804)
# T4 sequence (whole entry): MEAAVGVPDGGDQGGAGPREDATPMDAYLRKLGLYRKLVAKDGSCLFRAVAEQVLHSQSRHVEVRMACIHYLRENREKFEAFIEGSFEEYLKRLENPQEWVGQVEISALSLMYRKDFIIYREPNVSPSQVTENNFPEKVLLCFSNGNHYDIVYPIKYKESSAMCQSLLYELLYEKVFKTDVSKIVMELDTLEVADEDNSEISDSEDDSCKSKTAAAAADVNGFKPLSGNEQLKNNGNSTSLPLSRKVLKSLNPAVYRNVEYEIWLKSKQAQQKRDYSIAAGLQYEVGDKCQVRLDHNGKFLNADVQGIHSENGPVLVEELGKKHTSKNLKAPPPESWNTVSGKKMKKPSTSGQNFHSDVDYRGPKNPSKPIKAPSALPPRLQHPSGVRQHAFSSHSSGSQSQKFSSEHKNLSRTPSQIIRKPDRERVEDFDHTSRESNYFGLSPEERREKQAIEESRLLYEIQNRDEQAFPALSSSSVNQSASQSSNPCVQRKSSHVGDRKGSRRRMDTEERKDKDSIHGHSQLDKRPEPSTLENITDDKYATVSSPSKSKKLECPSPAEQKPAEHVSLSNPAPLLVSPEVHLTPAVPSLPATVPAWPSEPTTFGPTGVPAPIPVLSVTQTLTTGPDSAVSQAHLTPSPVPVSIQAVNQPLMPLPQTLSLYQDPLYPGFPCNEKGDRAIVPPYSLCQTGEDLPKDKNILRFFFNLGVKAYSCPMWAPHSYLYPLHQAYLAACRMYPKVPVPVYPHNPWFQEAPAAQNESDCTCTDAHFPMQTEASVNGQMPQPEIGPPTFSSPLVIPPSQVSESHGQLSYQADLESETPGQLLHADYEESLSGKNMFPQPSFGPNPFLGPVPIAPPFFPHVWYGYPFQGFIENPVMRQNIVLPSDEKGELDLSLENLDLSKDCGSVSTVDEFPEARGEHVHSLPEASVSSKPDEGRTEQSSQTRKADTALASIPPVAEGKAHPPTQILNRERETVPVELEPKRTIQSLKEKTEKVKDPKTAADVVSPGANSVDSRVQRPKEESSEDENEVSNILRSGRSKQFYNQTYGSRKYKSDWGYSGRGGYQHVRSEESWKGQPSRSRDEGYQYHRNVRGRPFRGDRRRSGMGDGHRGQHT
# Summary of the method: as §1
# [9] = target: T5, OTUD5 (UniProt Q96G74)
# T5 sequence (whole entry): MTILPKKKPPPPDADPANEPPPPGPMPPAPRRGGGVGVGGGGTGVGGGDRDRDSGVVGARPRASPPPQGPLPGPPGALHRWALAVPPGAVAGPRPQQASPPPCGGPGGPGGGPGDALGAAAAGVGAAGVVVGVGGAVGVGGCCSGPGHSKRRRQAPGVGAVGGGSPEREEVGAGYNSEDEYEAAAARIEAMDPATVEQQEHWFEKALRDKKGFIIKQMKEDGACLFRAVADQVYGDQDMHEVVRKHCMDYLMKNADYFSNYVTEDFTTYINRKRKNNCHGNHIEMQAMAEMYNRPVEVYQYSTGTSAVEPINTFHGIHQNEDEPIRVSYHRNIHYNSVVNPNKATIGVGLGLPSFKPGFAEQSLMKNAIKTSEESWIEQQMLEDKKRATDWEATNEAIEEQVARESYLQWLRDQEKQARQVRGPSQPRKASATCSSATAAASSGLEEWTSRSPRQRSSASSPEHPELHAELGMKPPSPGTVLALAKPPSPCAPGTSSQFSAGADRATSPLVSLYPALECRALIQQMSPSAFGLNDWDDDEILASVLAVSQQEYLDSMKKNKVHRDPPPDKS
# Summary of the method: as §1
smiles,measurement,setting,value
CN1C(=O)c2ccc(NC(=O)CCl)cc2C1=O,log2 ratio of Biotin-Ahx-Ub-VS probe labelling,[1],0.35
same,log2 ratio of Biotin-Ahx-Ub-VS probe labelling,[2],-0.464
same,log2 ratio of Biotin-Ahx-Ub-VS probe labelling,[3],-3.58 (active)
same,log2 ratio of Biotin-Ahx-Ub-VS probe labelling,[4],-0.166
same,log2 ratio of Biotin-Ahx-Ub-VS probe labelling,[5],0.319
same,log2 ratio of Biotin-Ahx-Ub-VS probe labelling,[6],-0.33
same,log2 ratio of Biotin-Ahx-Ub-VS probe labelling,[7],0.0722
same,log2 ratio of Biotin-Ahx-Ub-VS probe labelling,[8],-0.313
same,log2 ratio of Biotin-Ahx-Ub-VS probe labelling,[9],-0.621
